# PubChem BioAssay
# Calls of active or inactive are those of the source. Unless noted, how the calls were made is not given here.
# Key:
# [1] = test system: Hepatitis C virus NS3 helicase; assay: blockers of NS3h binding to ssDNA – biochemical, fluorescence polarization, LOPAC1280 library, primary screen (AID 687035; in the data active means inhibition above about 37%); details: Purified HCV NS3 helicase, Cy5-dT15 ssDNA binding fluorescence polarization; stronger effect = higher value; concentration not given here
# [2] = compounds altering Cy5-DNA-NS3h complex signal – biochemical, LOPAC1280, artefact control for HCV NS3 helicase inhibitor project (AID 687037); details: Cy5-DNA-NS3h complex fluorescence interference counterscreen
# [3] = viability loss with induced miR-34 in A549 – imaging, A549 dox-inducible miR-34, nuclei and caspase counts, primary screen (AID 1347080;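 active means compounds whose cell count with miR-34 switched on is under 0.7 times the count with it off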); details: A549 miR-34 inducible, Hoechst nuclei count, 48 h
# [4] = blockers of cellular phospholipid synthesis – cell-based, LOPAC library, screen 4, primary screen (AID 1347384); details: animal cells, phospholipid biosynthesis inhibition screen; at 10 µM
# [5] = galactose survival enhancers in mitochondrial complex I cybrids – cell-based, galactose medium, ATP luminescence, primary screen (AID 1645843;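 active means z-score of at least 1.8 in each of two replicates, scored against plate mean and spread of sample wells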;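 further: positive z means more ATP and so rescue of galactose-driven cybrid death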); details: complex I mutant cybrid cells, 72 h, stronger effect = higher value
# [6] = MELAS cybrid and Rieske KO viability enhancers – cell-based, MELAS cybrids, Rieske KO mouse fibroblasts, CellTiter-Glo, primary screen (AID 1508586;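 active means mean z-score across replicates of 1.96 or higher in either the MELAS or the Rieske mutant cell line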;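 further: z relative to plate mean and SD of compound and empty wells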); details: low glucose
# [7] = stronger effect = lower value, cell number ratio, induced over uninduced
# [8] = measured here: relative caspase fold change +Dox/-Dox
# [9] = measured here: total cells with miR-34 induction, stronger effect = lower value
# [10] = measured here: total cells without miR-34 induction
Compound,inhibition [1],fluorescence ratio (interference) [2],"fold change [3, 7]","fold change [3, 8]","cell count [3, 9]","cell count [3, 10]",outcome [4],z-score [5],"z-score ([6]; MELAS cybrid survival, CellTiter-Glo 48 h, stronger effect = higher value)","z-score ([6]; Rieske KO mouse fibroblast survival, CellTiter-Glo 72 h)"
Cc1cc2c(cc1Cl)N(C(=O)Nc1ccc(Oc3cccnc3C)nc1)CC2,-2% (inactive),0.9 (inactive),0.93 (inactive),1.1,4820,5180,inactive,-1.26 (inactive),,
CCNc1nc2c(ncn2[C@H]2C[C@H](O)[C@@H](CO)O2)c(=O)[nH]1,-2% (inactive),1 (inactive),0.97 (inactive),1.78,9970,10300,inactive,-0.005 (inactive),,
CCOC(=O)C1=C(C)NC(C)=C(C(=O)OCC)C1c1c(F)c(F)c(F)c(F)c1F,-5% (inactive),0.9 (inactive),1.11 (inactive),0.622,5220,4680,inactive,-0.415 (inactive),,
O=C(c1ccc(Cl)cc1)N1CCN(c2ccc([N+](=O)[O-])c3ncccc23)CC1,0% (inactive),1 (inactive),0.912 (inactive),1.42,6530,7170,inactive,-1 (inactive),,
CNCCc1cnc(CCC(c2ccccc2)c2ccccc2)[nH]1,-4% (inactive),1 (inactive),1.13 (inactive),0.656,5430,4810,inactive,-0.725 (inactive),,
CN1Cc2sccc2C(c2ccc(O)c(O)c2)C1 (stereo not given),-3% (inactive),1 (inactive),1.06 (inactive),2.13,10300,9720,inactive,-1.25 (inactive),,
CSc1ccccc1N1CCN(CCCCCC(=O)NC2CCCc3ccccc32)CC1 (stereo not given),-5% (inactive),1 (inactive),0.986 (inactive),1.19,7020,7120,inactive,-1.29 (inactive),,
CC(=O)/C=C1\C(=O)N(C)c2ccccc21,-2% (inactive),0.9 (inactive),0.98 (inactive),1.31,6920,7060,inactive,-1.48 (inactive),,
COc1cc(C(O)CO)ccc1O (stereo not given),-1% (inactive),1 (inactive),0.99 (inactive),1.37,9940,10000,inactive,0.42 (inactive),,
CN(C)CCCc1cc(C(=O)Nc2ccc(-c3ccncc3)cc2)ccc1O,-1% (inactive),1 (inactive),1 (inactive),1.13,7450,7450,inactive,1.58 (inactive),,
N[C@H](C(=O)O)[C@H](Cc1ccccc1)C(=O)O,-1% (inactive),1 (inactive),0.97 (inactive),1.76,10400,10700,inactive,0.705 (inactive),,
Nc1nc(OCC2CCCCC2)c2[nH]cnc2n1,-2% (inactive),1 (inactive),1.47 (inactive),1.19,7330,4990,inactive,-0.68 (inactive),,
COc1cc(N)c(Cl)cc1C(=O)OCCN1CCCCC1,-5% (inactive),1 (inactive),1.11 (inactive),1.42,10600,9550,inactive,0.695 (inactive),,
CC(=O)O[C@H]1Cc2ccccc2N(C(N)=O)c2ccccc21,-4% (inactive),1 (inactive),0.953 (inactive),1.06,10000,10500,inactive,0.61 (inactive),,
Nc1ccc(-c2ccc3ccccc3n2)cc1,-2% (inactive),1 (inactive),1.1 (inactive),1.06,7600,6930,inactive,-1.29 (inactive),,
O=C1/C(=C/c2ccsc2)CC/C1=C\c1cccs1,-4% (inactive),1 (inactive),0.99 (inactive),1.31,9920,10000,inactive,1.23 (inactive),,
NC[C@@H]1O[C@H](c2ccccc2)Cc2c1ccc(O)c2O,-3% (inactive),0.9 (inactive),0.966 (inactive),1.26,9490,9820,inactive,-1.3 (inactive),,
C=C1C[C@@]23CC[C@H]4[C@@](C)(CCC[C@@]4(C)C(=O)OC4OC(CO)C(O)C(O)C4O)[C@@H]2CC[C@]1(OC1OC(CO)C(O)C(O)C1OC1OC(CO)C(O)C(O)C1O)C3 (stereo not given in full),-1% (inactive),1 (inactive),1.06 (inactive),0.521,10700,10100,inactive,0.675 (inactive),,
Clc1ccc(N2CCN(Cc3cc4ccccn4n3)CC2)cc1,-6% (inactive),0.9 (inactive),1.01 (inactive),1.14,9670,9570,inactive,-1.08 (inactive),,
Cn1ncc(S(=O)(=O)Cc2ccccc2)c(Br)c1=O,-3% (inactive),0.9 (inactive),1.14 (inactive),1.46,2510,2200,inactive,-1.24 (inactive),,
O=C(CCCCCN1CCN(c2ccccc2-c2ccccc2)CC1)NC1CCCc2ccccc21 (stereo not given),0% (inactive),1 (inactive),1.17 (inactive),1.11,6130,5250,inactive,-1.38 (inactive),,
CCCCC#Cc1nc(NC)c2ncn([C@@H]3O[C@H](CO)C(O)[C@@H]3O)c2n1 (stereo not given in full),-2% (inactive),1 (inactive),1.02 (inactive),2.24,10300,10100,inactive,0.245 (inactive),,
OC[C@H]1OC(n2cnc3c(N[C@H]4CCC[C@@H]4O)ncnc32)[C@H](O)[C@@H]1O (stereo not given in full),-3% (inactive),1 (inactive),1.03 (inactive),1.86,10800,10500,inactive,0.53 (inactive),,
COCC(=O)NCC=Cc1ccc2ncnc(Nc3ccc(Oc4ccc(C)nc4)c(C)c3)c2c1,,,0.862 (inactive),1.21,5970,6930,,,-0.531 (inactive),1.09
